ALDH1A1 block: inhibitors of human aldehyde dehydrogenase 1A1; Purified ALDH1A1, NADH fluorescence, propionaldehyde substrate; AID 1030; 7.3% of 220,000 active; P00352; Potency, µM (doses to about 75.3 µM), without a hit: top-dose activity, negative = inhibition, most hits filed as inhibitors;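 further: potency means the concentration at half of the fitted maximal effect; plate controls were no enzyme wells and a reference inhibitor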
PNC assembly inh: perinucleolar compartment assembly inhibition | AID 2417 | activity change (PNC), negative = inhibition, % at 10 µM | PC3M PTB-GFP, PNC prevalence imaging, 16 h; active compounds read low | 3.1% of 140,000 active;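 active means readout at or below -70, meaning at least 70% loss of cells showing the perinucleolar compartment, a nuclear body marking cancer cells; inconclusive means readout between -30 and a set limit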;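 further: plate controls were DMSO wells for no effect and camptothecin positive control wells for full effect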
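Compounds are pinned in duplicate onto adhered PC3M cells stably expressing GFP-tagged PTB and incubated 16 h at 37 C. Cells are then fixed, nuclei stained with Hoechst, and PNC-positive cells counted.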
HPGD inh: HPGD (human) dehydrogenase inhibition | P15428 | purified HPGD, NADH fluorescence kinetic, PGE2 substrate | Potency, µM, without a hit: top-dose activity change, negative = inhibition, hits mostly inhibitors | 4.3% of 150,000 active | AID 894; further: potency means the concentration at half of the fitted maximal effect
Target sequence (P15428 whole entry, looked up): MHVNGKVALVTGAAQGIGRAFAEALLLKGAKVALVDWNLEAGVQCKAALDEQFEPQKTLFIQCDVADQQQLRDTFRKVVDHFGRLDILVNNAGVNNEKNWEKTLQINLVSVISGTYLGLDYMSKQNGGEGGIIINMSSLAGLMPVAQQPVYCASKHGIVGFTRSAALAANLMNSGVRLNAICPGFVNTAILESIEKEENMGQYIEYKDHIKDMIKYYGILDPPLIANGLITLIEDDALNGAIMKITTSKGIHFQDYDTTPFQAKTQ
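20 nM HPGD preincubated 15 min at room temperature with compound in 50 mM Tris-HCl pH 8, 0.01% Tween 20. Started with 1 mM NAD+ and 30 uM prostaglandin E2; NADH fluorescence (360/450 nm) read 5 times over 30-s intervals, last minus first.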
KinaseGlo FLuc: blocks Kinase-Glo luciferase, a counter-screen artifact; Potency, µM (top dose mostly 38.3 µM), inactives show at the highest dose activity change, negative = inhibition, actives largely listed as inhibitors; Kinase-Glo luciferase, ATP luminescence, 8 min; 0.28% of 200,000 active; active means well fitted inhibition curve with a large enough effect; inconclusive means small, poorly fitted or top-dose-only effect; further: potency means the concentration at half of the fitted maximal effect; nearly all actives have a fitted effect of over 60% in size
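Substrate mix (final 50 mM imidazole pH 7.2, 50 mM KCl, 7 mM MgCl2, 10 uM ATP, 0.01% Tween 20, 0.05% BSA) plus pin-tool compound, then Kinase-Glo detection mix; 8 min ambient, luminescence read.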
Lamin A splicing: LMNA splicing modulation; HeLa LMNA splicing GFP/RFP minigene ratio, 48 h; Potency, µM (titrated, usually from 46.1 µM), for the others: at the highest dose ratio change, negative = inhibition, most hits filed as inhibitors; 0.01% of 200,000 active; AID 1487; active means well fitted inhibition curve with a large enough effect in the signal ratio, with a control signal flat, not every such curve was filed as active; inconclusive means small, poorly fitted or top-dose-only effect, or effect the other way, or a change in a side signal; the % refers to the signal ratio; further: potency means the concentration at half of the fitted maximal effect
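S3 HeLa stable clones carrying a lamin A-EGFP splicing minigene plus DsRed2 were seeded at 600 cells/well in Opti-MEM with 2% FBS, pin-dosed and incubated 48 h at 37°C. Acumen cytometry (488 nm) gave the GFP/RFP total-intensity ratio.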
Starred values were filed as active, the others as inactive; ? = inconclusive; . = no result shown; [ ] = another dose, or the depositor's remark. Only some compounds are listed: those with a hit (about 10% of all), similar ones and a draw of the others. Unless noted, the call rests on the fitted dose curve; in most records, active means well fitted inhibition curve with a large enough effect (not every such curve was filed as active); inconclusive means small, poorly fitted or top-dose-only effect, or another doubt; inactive means no such curve, though single readings can be large or run the other way. Unless noted, on the % scale 0 is the no-effect control and ±100 the full control effect.

SMILES	ALDH1A1 block	PNC assembly inh	HPGD inh	KinaseGlo FLuc	Lamin A splicing
CN(C)CCCN(C(=O)CCc1ccccc1)c1nc2c(F)cccc2s1	-2%	?	-7%	-3%	?
Cn1cnc([N+](=O)[O-])c1[Se]c1nc(N)nc2c1ncn2[C@@H]1O[C@@H](CO)[C@H](O)[C@@H]1O	6%[13.5 µM]	.	-8%	-7%[7.66 µM]	.
CC[n+]1c(/C=C/c2ccc(N(C)C)cc2)ccc2ccccc21	?	?	-25%	8.9µM*	?
NNc1nnc(-c2ccccc2)c(-c2ccccc2)n1	13µM*	?	-7%	1%	?
O=C(C1COc2ccccc2O1)N1CCc2ccccc2C1 (centres undefined)	?	?	7.1µM*	-2%	2%
O=C(NC1=C(Nc2ccc(Cl)cc2)C(=O)c2ccccc2C1=O)c1ccccc1	-4%	24	-15%	-11%	?
COc1cc(C2Nc3ccccc3NC3=C2C(=O)CC(c2ccc(OC)c(OC)c2)C3)ccc1O (centres undefined)	.	.	.	.	5%[46 µM]
Cc1nn(C)c(N)c1-c1ccccc1	8%	.	.	-2%	.
CC1CCCCC1NC(=O)CSc1nnc(-c2ccccc2)n1N (centres undefined)	?	-122*	.	.	0%
NC1=NC(=O)CC(C(=O)NCCc2ccccc2)S1 (centres undefined)	13µM*	-3	6%	-5%	14%
Cn1c(N=Nc2ccccc2)nc2ccccc21	-6%	13	-22%	0.89µM*	?
Cc1ccnc(NC(=O)c2ccc3c(c2)OCO3)c1	-11%	.	.	13µM*	-4%[46 µM]
CNCc1nc2ccccc2[nH]1	1%	.	.	5%	.
COc1cc(NS(=O)(=O)c2c(C(=O)N3CCCCC3)c(C)n(C)c2C)cc(OC)c1OC	.	.	.	.	27%[46 µM]
Cc1cc(/C=N/NC(=O)c2ccccn2)c(C)n1-c1cccc([N+](=O)[O-])c1	?	.	.	-2%	14%[9.22 µM]
COc1cccc2c1OC(=O)CC2c1ccccc1C (centres undefined)	-11%[120 µM]	.	?	2%[39.9 µM]	.
COCCCNC(=O)Nc1ccc2c(c1)N(C)C(=O)CS2	17%	35	-11%	18%	15%
Fc1ccc(F)c(C2=NNC(=Nc3ccccc3F)SC2)c1	16µM*	?	16µM*	-17%	?
Cc1cc(C)cc(-n2c(C)cc(/C=N/NC(=O)CSc3ncccn3)c2C)c1	28µM*	2	-15%	-3%	?
Cc1ccc(C(=O)OCc2cc(=O)n3nc(CC(C)C)sc3n2)cc1	.	.	.	.	7%[46 µM]
CCOC(=O)COc1ccc2c(=O)c(-c3ccccc3)coc2c1	.	.	.	.	-12%[46 µM]
COc1ccc(-c2noc(CSc3nc(N)c(-c4ccccc4)c(=O)[nH]3)n2)cc1OC	?	?	16µM*	-3%	-19%
CC(=O)Nc1ccc(NC(=O)c2ccc(NS(=O)(=O)c3cc(C(C)(C)C)cc(C)c3C)cc2)cc1	-4%	-89*	-22%	1%	?
C=CCn1c(C)cc(C(=O)CSc2nc3ccccc3c(=O)[nH]2)c1C	?	24	2.8µM*	5%	?
COc1ccc(OC)c(NS(=O)(=O)c2ccc(NC(C)=O)cc2)c1	12%	-27	-14%	-1%	-5%
SMILES	ALDH1A1 block	PNC assembly inh	HPGD inh	KinaseGlo FLuc	Lamin A splicing
CSc1ccc(/C=C/C(=O)c2ccc(O)cc2)cc1	18µM*	69	-28%	-18%	?
Cc1ccc(S(=O)(=O)Nc2ccc(Br)cc2/C=N/n2cnnc2)cc1	28µM*	45	-3%	0%	-24%
O=C(OCc1nnc(-c2ccccc2)o1)c1cc2ccccc2cc1O	3%	.	.	-2%	-3%[46 µM]
O=C(Nc1ccc(C(=O)N2CCN(c3ccccc3F)CC2)cc1)c1nsc2ccccc12	.	.	.	.	-13%[46 µM]
Cc1cc(C(=O)CCl)c(C)n1CCc1ccccc1	0.032µM*	.	.	2%	?
CCOc1ccc(NC(=O)C2CCC(N3C(=O)C4CC=CCC4C3=O)CC2)cc1 (centres undefined)	4µM*	45	-19%	-1%	?
Nn1c(SC/C=C/c2ccccc2)nnc1-c1ccncc1	-7%	-1	-8%	13%	8%
COC(=O)c1ccccc1NC(=O)CSc1nc(N)cc(N)n1	25µM*	15	-16%	2%	9%
CC(C)C1Cc2c(sc(NC(=S)NC(=O)c3ccccc3)c2C#N)CO1 (centres undefined)	-6%	-16	-25%	2%	1%
